In the library only some 13% were active in any assay of this set; here they are far more common.
USP30 block: inhibitors of human USP30 deubiquitinase; inhibition, % at 25 µM; Q70CQ3; purified USP30, Ub-rhodamine cleavage fluorescence; AID 1645860; actives 5.3% (n = 47,000)
OTUD3 block: human OTUD3 deubiquitinase inhibition. Q5T2D3. purified OTUD3, Ub-rhodamine fluorescence, 2 h. inhibition, % at 25 µM. actives 0.7% (n = 47,000)
USP17 block: human USP17-like deubiquitinase inhibition; inhibition, % at 50 µM; AID 1645855; purified USP17, Ub-rhodamine cleavage fluorescence, 3 h; actives 6.5% (n = 47,000); A8MUK1
USP28 inh: inhibitors of human USP28 deubiquitinase | AID 1645857 | purified USP28, Ub-rhodamine cleavage fluorescence, 30 min | actives 3% (n = 47,000) | Q96RU2 | inhibition, % at 25 µM
USP8 inh: blocks human USP8 ubiquitin-rhodamine cleavage; purified USP8, Ub-rhodamine cleavage fluorescence, 30 min; inhibition, % at 20 µM; P40818; actives 4.2% (n = 47,000)
Target sequence (P40818 whole entry, looked up): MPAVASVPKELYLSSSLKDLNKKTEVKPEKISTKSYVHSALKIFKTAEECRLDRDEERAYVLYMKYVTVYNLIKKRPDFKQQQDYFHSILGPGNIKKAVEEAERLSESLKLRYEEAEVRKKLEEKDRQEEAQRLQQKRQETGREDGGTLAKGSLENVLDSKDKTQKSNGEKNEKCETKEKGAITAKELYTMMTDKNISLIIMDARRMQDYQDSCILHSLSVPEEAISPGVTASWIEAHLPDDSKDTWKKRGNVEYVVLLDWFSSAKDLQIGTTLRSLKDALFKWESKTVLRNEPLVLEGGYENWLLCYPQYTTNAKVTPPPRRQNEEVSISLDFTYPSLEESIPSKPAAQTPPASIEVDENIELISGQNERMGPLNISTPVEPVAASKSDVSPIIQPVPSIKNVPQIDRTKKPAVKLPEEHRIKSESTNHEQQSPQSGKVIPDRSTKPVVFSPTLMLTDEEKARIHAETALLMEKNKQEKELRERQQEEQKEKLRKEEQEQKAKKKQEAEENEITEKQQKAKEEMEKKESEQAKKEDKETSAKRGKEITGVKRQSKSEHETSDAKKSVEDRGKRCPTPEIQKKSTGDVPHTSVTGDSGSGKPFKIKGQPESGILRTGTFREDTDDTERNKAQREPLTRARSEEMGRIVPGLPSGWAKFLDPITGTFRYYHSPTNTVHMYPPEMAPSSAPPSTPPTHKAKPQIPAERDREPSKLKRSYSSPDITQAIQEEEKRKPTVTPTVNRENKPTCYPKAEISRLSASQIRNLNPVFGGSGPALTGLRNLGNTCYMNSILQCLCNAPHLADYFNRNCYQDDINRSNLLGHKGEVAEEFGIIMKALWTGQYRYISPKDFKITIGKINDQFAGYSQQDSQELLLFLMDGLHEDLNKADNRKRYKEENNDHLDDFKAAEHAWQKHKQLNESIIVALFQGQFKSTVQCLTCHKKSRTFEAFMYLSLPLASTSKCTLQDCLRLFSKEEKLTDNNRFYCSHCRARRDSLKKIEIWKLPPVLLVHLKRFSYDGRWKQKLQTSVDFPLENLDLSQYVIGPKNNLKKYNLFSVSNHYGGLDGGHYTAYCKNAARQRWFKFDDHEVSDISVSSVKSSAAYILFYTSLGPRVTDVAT
Each line names hits and unclear results; the compound was inactive in the other large screens. No stated cut-off is given here; in the data, active means inhibition above about 30%; inactive means the rest.

Cn1c(NC(=O)c2cccc(Br)c2)c(-c2ccc(Cl)cc2)c(=O)c2ccccc21	USP17 block 41
O=C1CC(=O)C(n2cncn2)C(c2ccco2)C1 (configuration not stated)	none
COc1ccccc1-c1nc2c3c(ncn2n1)Oc1c(c(C)nn1-c1ccccc1)C3c1cccnc1 (configuration not stated)	USP17 block 54
COc1ccc(-c2nc(CNC(=O)Cc3ccc(Cl)cc3)cs2)cc1	USP17 block 35.5
CCOC(=O)c1ccc(NC(=O)Cn2c(=O)n(CC(=O)NCc3ccco3)c(=O)c3ccccc32)cc1	USP30 block 59.2, USP17 block 41.2
Cc1nc(N2CCN(c3ccc(Cl)cc3)CC2)c2oc3ccccc3c2n1	USP8 inh 63.4
COc1cc(-c2noc(-c3ccccc3C)n2)ccc1OCC(=O)NC(C)C	USP30 block 33
NC(=O)C1CCCN(C(=O)C2CCC3(CC2)CNC(=O)c2cc(Cl)ccc2O3)C1 (configuration not stated)	none
Cc1ccc(S(=O)(=O)N2CCc3nc(N4CCOCC4)[nH]c(=O)c3CC2)c(C)c1	none
CCOC(=O)Cc1nc2ccccc2n(CC2CC2)c1=O	none
O=C(Cc1ccc(-n2c(=O)c3ccccc3n(CC(=O)Nc3ccc(F)cc3F)c2=O)cc1)NCc1ccco1	none
COc1cccc(C(=O)N2CCC(=O)Nc3ccccc32)c1	none
O=C(c1ccc2nc(-n3cccc3)sc2c1)N1CCC[C@H]1CO	none
Cc1cc(C(=O)N2CCCCC2)c2c(=O)n(Cc3ccc4nonc4c3)c(=O)n(C)c2n1	USP17 block 34, USP8 inh 43
O=C(NCCSc1ccc(Cl)cc1)c1cccc(F)c1	none
Cc1ccc(-c2c(NC(=O)c3cccs3)n(C)c3ccccc3c2=O)cc1	USP8 inh 32
O=C(CCSc1ccc(Cl)cc1)c1cccs1	USP17 block 84.5
CCCn1c(=O)c2nscc2n(CC(=O)NCc2ccc(C)cc2)c1=O	USP30 block 42.3, USP17 block 43.4
O=S(Cc1cc(Sc2ccccc2)nc(-c2ccccc2)n1)c1ccccc1 (configuration not stated)	USP30 block 34
COc1ccc(C2CSCCN2C(=O)c2ccc(F)cc2)cc1 (configuration not stated)	none
CS(=O)(=O)N[C@H]1C[C@@H]2C[C@H]1N(C(=O)Nc1ccc3c(c1)CCC3)C2	none
Cc1cc(F)ccc1NC(=O)c1cccnc1N1CCNC(c2ccccc2)C1 (configuration not stated)	none
CC(C)C(NS(=O)(=O)c1ccc2c(c1)OCCO2)C(=O)OCC(=O)Nc1ccc2c(c1)CCC2 (configuration not stated)	none
Cc1nc(N2CCN(c3ccc(F)cc3)CC2)[nH]c(=O)c1Cc1ccccc1	none
CC(=O)Nc1ccc([C@H]2OCC(=O)N(C3CCOCC3)[C@@H]2CO)cc1	USP30 block 51
Cn1c(COc2ccccc2)nnc1SCc1cc(=O)c2cc(Cl)ccc2[nH]1	USP8 inh 33
Cc1cc2occ(CC(=O)Nc3ccccc3-c3ccccc3)c2cc1C(C)C	none
Cc1ccc(N(Cc2ccc(C(=O)Nc3cc(Cl)ccc3C)cc2)S(C)(=O)=O)cc1C	none
COc1ccc(N2CCn3c(SCC(=O)Nc4cc(C)cc(C)c4)nnc32)cc1	USP30 block 34.7, USP8 inh 49.9 (no result: USP17 block)
COc1ccc(CC(=O)Nc2c(NCc3ccccc3)c3ccccc3oc2=O)cc1	USP30 block 75.1, USP17 block 85.2, USP28 inh 33.6, USP8 inh 91.5
Cn1c(=O)c(C(=O)Nc2ccc(Br)cc2F)nc2ccccc21	USP17 block 46
CCOc1ccc(C(=O)CSc2nc3ccccc3s2)cc1	none
O=C(Oc1ccc2cc(Br)ccc2c1)c1ccncc1	USP30 block 35
COc1ccc(CCNC(=O)CSc2cc(=O)n(C)c3cc(Cl)ccc23)cc1OC	USP17 block 38
Cc1ccc(NC(=O)c2cnc3ccccc3n2)cc1Cl	USP8 inh 65
COc1ccc(-c2cc(C(=O)Nc3ccccc3F)on2)cc1	USP17 block 42.1
Cn1c(=O)c(C(=O)Nc2cccc(F)c2)c(O)c2ccccc21	none
O=C(NC1CCCN(c2cc(-c3ccncc3)[nH]n2)C1)c1ccc(F)cc1 (configuration not stated)	none
COc1ccc(NC(=O)CN2C(=O)CSc3ncccc32)cc1	none (no result: USP17 block)
Cc1nc(-c2ccccc2)sc1C(=O)/C=C/c1ccccc1[N+](=O)[O-]	USP30 block 38
CCN1CCc2nc(NC(=O)COc3ccc(Nc4ccccc4)cc3)sc2C1	USP8 inh 79
CCn1c(=O)c(C(=O)Nc2cccc(F)c2)nc2ccccc21	none
CCCCOC(=O)c1ccc(Nc2cc(C)nc3ccc(Cl)cc23)cc1	none
Cc1nc(-c2ccccn2)sc1C(=O)Nc1ccc(C#N)cc1	USP30 block 54
Cc1ccc(-c2c(NC(=O)c3cccc([N+](=O)[O-])c3)n(C)c3ccccc3c2=O)cc1	USP30 block 32
O=C(Nc1ccc(NS(=O)(=O)c2cccc(C(=O)N3CCCc4ccccc43)c2)cc1)c1ccccc1	USP17 block 32
Cc1cc(CN2CCOCC2)c(NC(=O)c2ccco2)s1	none (no result: USP30 block, USP28 inh)
CC1=C(Cn2c3cccc(=O)c-3nc3ccccc32)CCC(C)(C)C1	OTUD3 block 74, USP17 block 78, USP28 inh 74, USP8 inh 59
CCc1cc(CN2CCN(CCO)CC2)c(NC(=O)c2ccccc2)s1	none
COc1ccc(NC(=O)CN2C(=O)CC(c3ccccc3)S(=O)(=O)c3ccccc32)cc1 (configuration not stated)	USP17 block 31.0
Cn1ncc2c1C(COCC1CC1)N(C(=O)c1cccnc1)CC2 (configuration not stated)	none
Cc1ccc(C(=O)Nc2c(-c3ccc4c(c3)OCO4)c(=O)c3ccccc3n2C)cc1	USP17 block 37, USP28 inh 46, USP8 inh 41
COc1cc(OC)c(NC(=O)CCCC2=NS(=O)(=O)c3ccccc3N2)cc1Cl	none
Cc1cccc(Nc2nnc(Cc3ccccc3)c(=O)[nH]2)c1	USP8 inh 58.7
CCc1cccc(-n2nc(C)c3c2NC(=O)CC3C(=O)c2ccc(C)s2)c1 (configuration not stated)	none
O=C1CC(C(=O)Nc2ccccc2)n2nc(-c3ccccc3)cc2N1 (configuration not stated)	USP30 block 34
CCCN1Cc2cccc(C(=O)NCCc3ccccc3)c2C1=O	USP28 inh 31
O=C(CC1C(=O)N(Cc2ccccc2)c2nc3ccccc3n21)NCCc1ccccc1 (configuration not stated)	USP30 block 60

Source: PubChem BioAssay (Buhrlage Lab, Dana-Farber Cancer Institute and Novartis Institutes for BioMedical Research (Cambridge, Mass))
